Screening data (PubChem BioAssay)
This is a sample that favours compounds with a hit; in the whole collection about 4.3% have one here.
Bead autofluor = flagged as autofluorescent in microsphere protease counterscreen; compound autofluorescence counterscreen, microsphere flow cytometry; hits give high values; fluorescence intensity (test concentration not listed); 3.1% of 360,000 active; in the data active means fluorescence intensity above about 16000; inconclusive means no clear call, values can overlap the other calls
BoNT-F LC inh = BoNT F light chain protease inhibition. Multiplex microsphere protease cleavage assay, flow cytometry. inhibition, % at 10 µM. 0.22% of 360,000 active. AID 588497; in the data active means inhibition above about 35%, passing the limit was not always enough; inconclusive means no clear call, values can overlap the other calls; further: plate controls were buffer without enzyme for full effect and enzyme alone for no effect
BoNT A protease = BoNT A light chain protease inhibition | 0.17% of 360,000 active | multiplex microsphere protease substrate cleavage, flow cytometry | inhibition, % at 10 µM; further: plate controls were buffer without enzyme for full effect and enzyme alone for no effect
MazF activator = increases E. coli MazEF RNase cleavage of RNA | P0AE70 | FAM/BHQ RNA-DNA oligo cleavage fluorescence, 5 h | activation, % at 20 µM | 0.32% of 350,000 active; in the data active means activation above about 50%
Target sequence (P0AE70 whole entry, looked up): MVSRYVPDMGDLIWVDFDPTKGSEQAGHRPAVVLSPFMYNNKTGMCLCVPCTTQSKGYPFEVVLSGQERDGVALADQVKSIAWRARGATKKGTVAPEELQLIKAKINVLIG
Anthrax LF prot = inhibitors of Bacillus anthracis lethal factor protease | AID 588501 | 0.12% of 360,000 active | multiplex microsphere protease cleavage assay, LF | P15917 | inhibition, % at 10 µM; further: plate controls were buffer without enzyme for full effect and enzyme alone for no effect
PfHsp40 rescue = compounds rescuing yeast from Plasmodium falciparum HSP40 toxicity; S. cerevisiae expressing PfHsp40, growth rescue, ATP luminescence; growth rescue, % at 12.5 µM; 0.68% of 340,000 active; AID 504582; in the data active means growth rescue above about 28%, passing the limit was not always enough; inconclusive means no clear call, values can overlap the other calls;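 further: yeast W303a lacking pdr1 and pdr3 grown in galactose medium; growth measured after three days at 30 °C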
Active calls of the source: *; ? = inconclusive; . = no result shown. Unless noted, no stated cut-off is given here; in the data, active means inhibition above about 30%; inconclusive means no clear call, values can overlap the other calls; inactive means below that.

SMILES	Bead autofluor	BoNT-F LC inh	BoNT A protease	MazF activator	Anthrax LF prot	PfHsp40 rescue
Cc1cc(NC(=O)C(=O)NCCN2CCN(C(=O)c3cccs3)CC2)ccc1Br	2918	3	0	6	3	2
CCOc1ccc(NC(=O)CNC(=O)c2nn(-c3ccc(OC)c(OC)c3)c(=O)c3ccccc23)cc1	3487	0	0	2	3	0
Cc1cc(Cl)c(S(=O)(=O)Nc2ccon2)cc1OCC(=O)NC1CCCCC1	10581	8	-1	0	-15	1
CCC(NC(=O)c1ccccc1NC(=O)C(C)(C)C)C(=O)N1CC(C)OC(C)C1 (stereo not drawn)	.	.	.	52*	.	-2
CCN(CC(=O)NCc1cccs1)C(=O)c1cccc(S(=O)(=O)N(C)C)c1	3395	1	0	6	-5	0
Cc1ccc(C(=O)CSc2nnc(-c3snnc3C)n2C2CC2)cc1	3942	?	3	1	-2	0
COc1ccc(-c2ncccc2O)cc1	2533	-7	0	7	0	0
COc1cnc(-c2ccccn2)nc1Sc1ccccc1	3644	-3	-3	5	-4	268*
Cc1ccc(C(=O)Oc2ccc(Br)cc2C(=S)N2CCOCC2)cc1	4972	2	0	2	0	3
O=C1c2cccc([N+](=O)[O-])c2C(=O)N1C1CCCCC1	3218	-3	-1	3	-5	-1
Nc1nncn1C(=O)c1cc(Br)ccc1Cl	9504	-3	1	-2	9	1
O=C(CS(=O)c1cccc(Cl)c1)Nc1ccccc1Cl (stereo not drawn)	22003*	-2	?	6	-2	-1
COc1ccc(C2/C=C\CN(C(=O)NC(C)C)CC(=O)N2Cc2ccc(F)cc2)cc1 (stereo not drawn)	3914	-3	0	-8	0	0
Cc1coc2c1c(C)cc1oc(=O)c(Cc3ccccc3)c(C)c12	24793*	-4	-2	-2	-1	1
COc1ccc2oc(=O)c(-c3nnc(N)s3)cc2c1	2393	-2	2	7	0	1
CCN1C(=O)c2ccc(C(=O)NCc3ccco3)cc2C1=O	5499	-10	3	2	1	1
O=C(CN1C(=O)NC2(CCOc3ccccc32)C1=O)c1ccc(F)c(F)c1 (stereo not drawn)	?	12	3	1	-4	2
O=C(/C=C/C=C/c1ccccc1)c1ccco1	3178	-34	-2	-2	1	0
CC1CC(C)CN(S(=O)(=O)N2CCCC(C(=O)NCCc3ccccc3)C2)C1 (stereo not drawn)	5127	1	0	3	0	-1
Clc1ccc(-n2ncc3c(NCc4ccccn4)ncnc32)cc1	19639*	10	7	-6	-21	-1
Cc1ccc(OC(=O)NC2CCS(=O)(=O)C2)cc1C (stereo not drawn)	23723*	-3	-2	-10	-2	0
CCOC(=O)c1nc(N/N=C/c2ccccc2)sc1Br	4422	?	-1	15	7	1
Cc1ccc(C2CC(c3ccccc3C)n3nc(N)nc3N2)cc1 (stereo not drawn)	6185	-2	0	13	-8	0
Cc1cc(C(=O)N2CCC2(C)C(=O)Nc2ccc3[nH]ncc3c2)nn1C (stereo not drawn)	3505	-10	0	.	-4	.
O=C(O)CCC(=O)c1ccc2sc3ccccc3c2c1	2703	1	0	1	3	122*
SMILES	Bead autofluor	BoNT-F LC inh	BoNT A protease	MazF activator	Anthrax LF prot	PfHsp40 rescue
Clc1ccc(Oc2cnc3ccccc3n2)cc1	24944*	-4	-2	-9	-3	1
COc1ccc(-n2c(O)c(C=NCc3ccc4c(c3)OCO4)c(=O)[nH]c2=O)cc1	6012	11	2	1	-1	0
CS(=O)(=O)N(Cc1ccco1)Cc1ccccc1Cl	20334*	-1	?	-2	1	0
N=c1c2c(-c3ccccc3)c(-c3ccccc3)n(Cc3ccccc3)c2ncn1CCO	22944*	-1	?	31	-1	1
CCCCCCCCc1nnc(N)s1	3777	?	-1	4	-4	0
CCCCOC(=O)c1ccc(NC(C)=O)cc1	4890	-1	-1	1	0	-1
Cc1ccc(Cl)cc1NC(=O)CON=C(N)c1ccccc1	3846	12	8	-3	-1	0
Cc1ccccc1-c1ccc(=O)n(CC(=O)Nc2ccc(N3CCOCC3)cc2)n1	20524*	-1	?	3	-2	1
COc1ccc(S(=O)(=O)Nc2ccc(NC(C)=O)cc2)cc1	23841*	-6	-4	-3	-2	-2
N#Cc1c(-n2ccnc2)cccc1-n1ccnc1	21837*	2	2	2	-2	1
CCCCNc1oc(-c2cccs2)nc1S(=O)(=O)c1ccccc1	22130*	5	4	-1	0	1
O=C(O)CSc1nnc(C2COc3ccccc3O2)n1-c1ccccc1 (stereo not drawn)	19815*	3	1	6	-2	1
COC(=O)C(=Cc1ccccc1[N+](=O)[O-])C(=O)OC	3938	4	-3	4	2	0
COc1cc(NC2c3ncccc3C(=O)N2Cc2ccco2)cc(OC)c1 (stereo not drawn)	20554*	-4	0	5	-9	0
O=C(/C=C/c1ccccc1Cl)NCc1ccccc1	20859*	0	0	-7	0	0
C/C(=N\NS(=O)(=O)c1ccc(Cl)c([N+](=O)[O-])c1)c1cc2ccccc2o1	22417*	-12	?	-6	0	12
Cc1ccccc1NC(=O)CSc1nnc2ccc(-c3cccnc3)nn12	?	?	?	-1	?	0
CN(C)c1ccc(-c2cc([C@H]3[C@@H]4C=CCC[C@@]4(C)C(=O)N3Cc3ccccc3)ccc2F)cc1	4108	-10	0	0	-4	-1
COc1cccc(C(=O)N2CCC[C@H]2C(=O)N2CCC[C@H]2C(=O)N(C)Cc2ccccc2)c1	6174	4	1	.	10	.
O=C(c1cccs1)c1coc2ccc(O)c(CN(CCO)CCO)c12	21865*	10	2	5	0	-1
CCCc1nnc(NC(=O)c2cccc(OC)c2)s1	21067*	8	?	3	0	-1
CCC(Sc1nc2ccccc2c(=O)n1CC1CCCO1)C(=O)NCc1cccnc1 (stereo not drawn)	20816*	-4	?	-1	-3	1
COc1cc(-c2noc(-c3cccc(Cl)c3)n2)cc(OC)c1OC	22311*	2	1	-4	-2	0
O=C(N1CCN(c2ccccc2)CC1)C(F)(F)C(F)F	20656*	10	8	-2	-12	0
CCc1ccc(NSc2ccccc2[N+](=O)[O-])cc1	8622	-24	-2	-4	-5	46*
Cc1ccc2[nH]c(=O)c(N3CCOCC3)c(-c3ccccc3)c2c1	25661*	-8	?	4	-3	0
